The panel holds about 83,000 compounds, 20% with a hit somewhere; the sample as a whole holds those more often.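 Testing used 96-well plates and a 48-hour single-concentration exposure. Example: -40 means 40% of the starting cells died.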 Unmarked numbers belong to inactive results. Calls of active or inactive are those of the source. Rule for the calls: active = growth percent below 10; inactive = the rest.
System: SK-MEL-2 melanoma
Assay: NCI-60 one-dose screen, 48 h (100 = growth as untreated, 0 = no growth, -100 = all killed)
Conditions: 10 µM

SMILES | growth
CCOC(=O)c1cc(C(=O)c2cc(OC)c(OC)c(OC)c2)n2ncc3ccccc3c12 | 78.5%
Cc1c(Cl)cccc1NC(=O)CCCl | 103%
Cc1ccc(S(=O)(=O)N(C)CCCCCC(=O)O)cc1 | 99.9%
COc1cc(-c2nn(-c3cccc(NC(=O)NCCNS(=O)(=O)c4ccc(Cl)cc4)c3)cc2-c2ccncc2)ccc1Cl | 2.83% (active)
CC(=O)Oc1cc(OC(C)=O)c2ccccc2c1OC(C)=O | 90.5%
COc1cc(-c2nn(-c3cccc(NC(=O)CN4CCOCC4)c3)cc2-c2cccnc2)ccc1Cl | 82.1%
Cc1ccc(NCCNCC(C)(C)O)c2c(=O)c3ccc(Cl)cc3sc12 | 57.4%
COC(=O)C1(O)NC(=C(C#N)C#N)C(C#N)=C1C(=O)c1ccc(OC)c(OC)c1 (stereo not given) | 104%
CCN(CC)CCOc1ccc2c(c1O)C(=O)c1ccccc1C2=O | 88.1%
COc1cc(-c2nn(-c3ccc(NC(=O)NCCCNC(=O)c4ccccc4)cc3)cc2-c2ccncc2)ccc1Cl | 18%
COc1ccc2nc(-c3ccc(Cl)cc3)cc(-c3nnc(SC/C(=N\O)c4ccccc4)n3-c3ccccc3)c2c1 | 89.9%
CCOS(=O)(=O)c1c(C(C)C)cc(C(C)C)cc1C(C)C | 96.9%
O=S(=O)(O)c1cccc(Nc2ccc3ccccc3c2)c1 | 93.7%
CN(C)CCCSc1ccccc1NC1=C(Cl)C(=O)C(Nc2ccccc2SCCCN(C)C)=C(Cl)C1=O | 43.8%
Brc1ccc2c(c1)-c1ccccc1C1=NCCN12 | -39.7% (active)
CC(C)CCN(CCC(C)C)CC(=O)Nc1ccc(S(=O)(=O)c2ccc(NC(=O)CN(CCC(C)C)CCC(C)C)cc2)cc1 | 65.4%
CCNCC(=O)Nc1ccc(C(=O)OCC)cc1 | 102%
O=C(NCCCNS(=O)(=O)c1ccc(Cl)cc1)Nc1ccc(-n2cc(-c3ccncc3)c(-c3ccc(Cl)c(O)c3)n2)cc1 | 43.4%
C1CN(CC2CCC(CN3CCOCC3)O2)CCO1 (stereo not given) | 107%
CCN(CC)CC(=O)N(CC)c1ccc(C)c(Cl)c1 | 99.5%

SMILES | growth
CC(CN(C)C)Oc1ccc(OC(C)CN(C)C)c2c1C(=O)c1ccccc1C2=O (stereo not given) | 41%
O=C1c2ccccc2C(=O)c2c1ccc(C(Br)Br)c2[N+](=O)[O-] | 77.5%
COc1cc(-c2nn(-c3cccc(NC(=O)CCN4CCN(c5ccccc5)CC4)c3)cc2-c2ccncc2)ccc1Cl | -0.713% (active)
O=C(Nc1ccc(F)cc1)c1cc2ccccc2cc1O | 84.7%
O=C(Nc1ccc2c(O)cc(S(=O)(=O)O)cc2c1)c1ccc([N+](=O)[O-])cc1 | 102%
CN(C)CCCOc1cccc(NC2=C(Cl)C(=O)C(Nc3cccc(OCCCN(C)C)c3)=C(Cl)C2=O)c1 | -65.6% (active)
COc1cc(OC)c2c(=O)c(O)c(-c3ccccc3)oc2c1 | 87.3%
CC(=O)Nc1ccc(CC[C@H]2CCC/C=C/[C@@H]3C[C@H](O)C[C@H]3[C@H](O)/C=C/C(=O)O2)cc1 | -28.6% (active)
Nc1ncnc2c1ncn2C1(CO)OCC(O)C(O)C1O (stereo not given) | 93.5%
O=C(Nc1cccc2c1CCCC2)c1cc2ccccc2cc1O | 41.1%
CN(C)CCCOc1ccccc1NC1=C(Cl)C(=O)C(Nc2ccccc2OCCCN(C)C)=C(Cl)C1=O | -63.8% (active)
O=C(N/N=C/c1ccc([N+](=O)[O-])cc1)c1ccccc1Nc1cccc(C(F)(F)F)c1 | 80.9%
NNC(=O)Oc1c(Cl)cc(Cl)cc1[N+](=O)[O-] | 103%
Nc1ccc(/C=N/Nc2ccnc3c(O)cccc23)c2cccnc12 | 74.1%
O=S(=O)(O)c1ccc(Cl)cc1 | 95.9%
COc1cc(-c2nn(-c3cccc(NC(=O)NCCNC(=O)c4cccc(C(F)(F)F)c4)c3)cc2-c2ccncc2)ccc1Cl | 21.5%
CCOC(=O)c1cc(C(=O)c2cc(OC)c(OC)c(OC)c2)n2ccc(-c3cc[n+](CC(=O)c4cc(OC)c(OC)c(OC)c4)cc3)cc12 | 101%
CCOC(=O)c1cc(C(=O)c2cc(OC)c(OC)c(OC)c2)n2nc(C)ccc12 | 27.7%
CCOC(=O)c1cc(C(=O)c2ccc(Cl)cc2)n2ccc(-c3cc[n+](CC(=O)c4ccc(OC)cc4)cc3)cc12 | 97.6%
C/C=C/CSC(C)(C)C(=O)NC | 109%

System: EKVX NSCLC
Assay: as above
Conditions: 10 µM

SMILES | growth
CCOC(=O)c1cc(C(=O)c2cc(OC)c(OC)c(OC)c2)n2ncc3ccccc3c12 | 94.5%
Cc1c(Cl)cccc1NC(=O)CCCl | 106%
Cc1ccc(S(=O)(=O)N(C)CCCCCC(=O)O)cc1 | 95.9%
COc1cc(-c2nn(-c3cccc(NC(=O)NCCNS(=O)(=O)c4ccc(Cl)cc4)c3)cc2-c2ccncc2)ccc1Cl | 29.8%
CC(=O)Oc1cc(OC(C)=O)c2ccccc2c1OC(C)=O | 97.5%
COc1cc(-c2nn(-c3cccc(NC(=O)CN4CCOCC4)c3)cc2-c2cccnc2)ccc1Cl | 95.8%
Cc1ccc(NCCNCC(C)(C)O)c2c(=O)c3ccc(Cl)cc3sc12 | 71.8%
COC(=O)C1(O)NC(=C(C#N)C#N)C(C#N)=C1C(=O)c1ccc(OC)c(OC)c1 (stereo not given) | 113%
CCN(CC)CCOc1ccc2c(c1O)C(=O)c1ccccc1C2=O | 100%
COc1cc(-c2nn(-c3ccc(NC(=O)NCCCNC(=O)c4ccccc4)cc3)cc2-c2ccncc2)ccc1Cl | 51.4%
COc1ccc2nc(-c3ccc(Cl)cc3)cc(-c3nnc(SC/C(=N\O)c4ccccc4)n3-c3ccccc3)c2c1 | 96.2%
CCOS(=O)(=O)c1c(C(C)C)cc(C(C)C)cc1C(C)C | 97.8%
O=S(=O)(O)c1cccc(Nc2ccc3ccccc3c2)c1 | 105%
CN(C)CCCSc1ccccc1NC1=C(Cl)C(=O)C(Nc2ccccc2SCCCN(C)C)=C(Cl)C1=O | 67.5%
Brc1ccc2c(c1)-c1ccccc1C1=NCCN12 | -2.72% (active)
CC(C)CCN(CCC(C)C)CC(=O)Nc1ccc(S(=O)(=O)c2ccc(NC(=O)CN(CCC(C)C)CCC(C)C)cc2)cc1 | 83.1%
CCNCC(=O)Nc1ccc(C(=O)OCC)cc1 | 104%
O=C(NCCCNS(=O)(=O)c1ccc(Cl)cc1)Nc1ccc(-n2cc(-c3ccncc3)c(-c3ccc(Cl)c(O)c3)n2)cc1 | 61.7%
C1CN(CC2CCC(CN3CCOCC3)O2)CCO1 (stereo not given) | 100%
CCN(CC)CC(=O)N(CC)c1ccc(C)c(Cl)c1 | 105%

SMILES | growth
CC(CN(C)C)Oc1ccc(OC(C)CN(C)C)c2c1C(=O)c1ccccc1C2=O (stereo not given) | 70.7%
O=C1c2ccccc2C(=O)c2c1ccc(C(Br)Br)c2[N+](=O)[O-] | 46.8%
COc1cc(-c2nn(-c3cccc(NC(=O)CCN4CCN(c5ccccc5)CC4)c3)cc2-c2ccncc2)ccc1Cl | 38.1%
O=C(Nc1ccc(F)cc1)c1cc2ccccc2cc1O | 87.2%
O=C(Nc1ccc2c(O)cc(S(=O)(=O)O)cc2c1)c1ccc([N+](=O)[O-])cc1 | 93.7%
CN(C)CCCOc1cccc(NC2=C(Cl)C(=O)C(Nc3cccc(OCCCN(C)C)c3)=C(Cl)C2=O)c1 | -95.8% (active)
COc1cc(OC)c2c(=O)c(O)c(-c3ccccc3)oc2c1 | 83.4%
CC(=O)Nc1ccc(CC[C@H]2CCC/C=C/[C@@H]3C[C@H](O)C[C@H]3[C@H](O)/C=C/C(=O)O2)cc1 | 8.89% (active)
Nc1ncnc2c1ncn2C1(CO)OCC(O)C(O)C1O (stereo not given) | 100%
O=C(Nc1cccc2c1CCCC2)c1cc2ccccc2cc1O | 59.8%
CN(C)CCCOc1ccccc1NC1=C(Cl)C(=O)C(Nc2ccccc2OCCCN(C)C)=C(Cl)C1=O | -82% (active)
O=C(N/N=C/c1ccc([N+](=O)[O-])cc1)c1ccccc1Nc1cccc(C(F)(F)F)c1 | 92.4%
NNC(=O)Oc1c(Cl)cc(Cl)cc1[N+](=O)[O-] | 105%
Nc1ccc(/C=N/Nc2ccnc3c(O)cccc23)c2cccnc12 | 61.8%
O=S(=O)(O)c1ccc(Cl)cc1 | 105%
COc1cc(-c2nn(-c3cccc(NC(=O)NCCNC(=O)c4cccc(C(F)(F)F)c4)c3)cc2-c2ccncc2)ccc1Cl | 60.1%
CCOC(=O)c1cc(C(=O)c2cc(OC)c(OC)c(OC)c2)n2ccc(-c3cc[n+](CC(=O)c4cc(OC)c(OC)c(OC)c4)cc3)cc12 | 107%
CCOC(=O)c1cc(C(=O)c2cc(OC)c(OC)c(OC)c2)n2nc(C)ccc12 | 88.3%
CCOC(=O)c1cc(C(=O)c2ccc(Cl)cc2)n2ccc(-c3cc[n+](CC(=O)c4ccc(OC)cc4)cc3)cc12 | 96.4%
C/C=C/CSC(C)(C)C(=O)NC | 99.8%

— PubChem BioAssay (NCI)
